Compound activity (PubChem BioAssay)
MsrA inhibitor: bovine MsrA enzyme inhibitors, primary screen, biochemical, absorbance, HTS. purified bovine MsrA, absorbance read-out. inhibition, % at 15.5 µM. 0.75% of 360,000 active. AID 651718, 2012. Methionine sulfoxide reductase A (Bos taurus);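 further: 0% = vehicle wells with enzyme and 100% = reference inhibitor wells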
MsrA act: bovine MsrA enzyme activators, primary screen, biochemical, absorbance, HTS | Methionine sulfoxide reductase A (Bos taurus) | purified bovine MsrA, absorbance read-out | activation, % at 10.6 µM | 0.3% of 360,000 active | AID 602163, 2012; in the data active means activation above about 7.5%;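 further: 0% = vehicle and 100% = reference activator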
NPR2 activator: human GC-B receptor activators, primary screen, HEK293 GC-B cells, cGMP TR-FRET, EC30 CNP; activation, % at 10 µM; 0.11% of 370,000 active; Atrial natriuretic peptide receptor 2 (Homo sapiens), P20594; 0% at EC30 CNP, 100% saturating CNP;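 active means activation at 10 µM reaching about 35% in either raw or pattern-adjusted values, limit read from the data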
GC-A act: GC-A stimulated cGMP production enhancers – HEK293 GC-A cells, cGMP TR-FRET, EC30 ANP, primary screen; Atrial natriuretic peptide receptor 1 (Homo sapiens), P16066; 0% at EC30 ANP, 100% saturating ANP; activation, % at 10 µM; 0.14% of 370,000 active; in the data active means activation above about 40%
HTR2A ag: mouse Htr2a agonists via beta-arrestin recruitment, primary screen, cell-based, luminescence | 5-hydroxytryptamine receptor 2A (Mus musculus), P35363 | CHO-K1 mHTR2A beta-arrestin complementation; percent of 30 µM serotonin response | activation, % at 7.6 µM | 0.66% of 360,000 active | AID 624169, 2012;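 active means activation above a run cutoff, the mean activation of all tested compounds plus 3 SD, cut at about 14% in these data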;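 further: 0% = plate median of compound wells and 100% = 30 µM serotonin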
Target sequence (P35363 whole entry, looked up): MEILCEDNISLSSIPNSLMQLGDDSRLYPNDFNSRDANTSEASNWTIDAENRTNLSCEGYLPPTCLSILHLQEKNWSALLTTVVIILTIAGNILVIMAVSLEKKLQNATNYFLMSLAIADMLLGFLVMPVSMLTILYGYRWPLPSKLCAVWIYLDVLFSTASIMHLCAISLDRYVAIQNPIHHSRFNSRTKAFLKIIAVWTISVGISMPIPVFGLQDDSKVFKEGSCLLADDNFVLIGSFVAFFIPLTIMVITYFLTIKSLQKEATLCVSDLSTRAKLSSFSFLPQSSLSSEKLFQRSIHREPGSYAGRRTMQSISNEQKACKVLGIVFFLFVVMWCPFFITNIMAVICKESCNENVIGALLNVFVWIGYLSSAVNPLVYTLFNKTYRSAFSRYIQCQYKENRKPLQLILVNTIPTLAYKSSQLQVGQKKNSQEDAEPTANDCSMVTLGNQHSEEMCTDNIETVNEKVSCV
MOR ag counter: OPRM1 agonists via beta-arrestin recruitment, confirmation, counter-screen for mouse HTR2A agonist project, cell-based, luminescence, single concentration. 5.3% of 2,300 active. shares compounds with HTR2A ag. activation, % at 9.3 µM. U2OS OPRM1 beta-arrestin PathHunter; DMSO 0%, DAMGO 9.3 µM 100%;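 active means mean activation above the mean of DMSO-only wells plus 3 SD, cut at about 0.5% in these data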
HTR2A ag conf: mouse HTR2A agonists, beta-arrestin recruitment, confirmation, cell-based, luminescence, CHO-K1 PathHunter, triplicate; shares compounds with HTR2A ag; DMSO 0%, 30 µM serotonin 100%; activation, % at 7.6 µM; 19% of 2,300 active;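 active means mean activation across triplicates above the hit threshold derived in the original primary screen, cut at about 15% in these data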
MsrA conf: bovine MsrA inhibitors, retest, confirmation, biochemical, absorbance, HTS. shares compounds with MsrA inhibitor. purified bovine MsrA, absorbance read-out. inhibition, % at 15.5 µM. 41% of 2,300 active. AID 651822, 2012;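 further: coupled to thioredoxin reductase with NADPH and selenocystamine and DMSO as substrate; 0% = vehicle only and 100% = full effect of reference inhibitor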
* = called active by the depositor; . = no result given. Hits are enriched below; roughly 1.8% of the tested compounds scored in any of these assays. Unless noted, no stated cut-off is given here; in the data, active means inhibition above about 4.5%; inactive means the rest.

SMILES	MsrA inhibitor	MsrA act	NPR2 activator	GC-A act	HTR2A ag	MOR ag counter	HTR2A ag conf	others
COC(=O)[C@H](C(C)C)N1CCc2nnn(CC3CCCCC3)c2-c2cc(F)ccc2S1(=O)=O	.	.	0	-1	.	.	.
CCN(CC)CCn1c(NC(=O)c2ccc(Cl)cc2)nc2ccccc21	1	-1	-4	-6	18*	.	12
COc1ccc(CCn2c3c(c(=O)[nH]c2=O)C(NC(=O)c2cccs2)(C(F)(F)F)C(=O)N3)cc1OC (stereo not given)	1	1	3	-2	15*	-1	-2
COc1ccc(C(CNC(=O)c2ccccc2C)N2CCCC2)cc1 (stereo not given)	1	2	-24	-35	31*	-1	-1
CCOC(=O)c1cc(S(=O)(=O)N2CCN(Cc3ccccc3)CC2)cn1C	0	-2	-1	3	-2	.	.
COc1cc(OC)cc(-c2c(-c3ccsc3)c3cc(Br)ccc3n2C)c1	1	-11	-17	-7	15*	0	-2
COC(=O)[C@H](CC(C)C)N(Cc1cn(CC2CCCCC2)nn1)S(=O)(=O)c1ccccc1Br	.	.	1	1	.	.	.
COc1ccc(N(C)C(=O)c2cc3c(s2)-c2ccc(Cl)cc2S(=O)(=O)C3)c(OC)c1	-2	-5	-7	-5	14*	0	-5
C=C1CCC2C(C)(C)CCC[C@]2(C)[C@H]1CC1=C(O)C(=O)C(CO)=CC1=O (stereo not given in full)	.	.	5	4	.	.	.
COc1cc(-c2ccc3c(=O)c4ccccc4n(C)c3c2)cc(OC)c1OC	1	-3	22	19	18*	0	1
CCCC[C@H]1C2CC(OC(=O)Nc3cccc(C(F)(F)F)c3)C(C2)[C@H]2CCCCN21 (stereo not given in full)	.	.	7	-7	.	.	.
CC(C)Cn1c(N)c(C(=O)CSc2n[nH]c(N)n2)c(=O)n(C)c1=O	0	-1	-1	0	25*	-1	-3
CCN(CC)c1ccc(/C=N/NC(=O)c2cccc(N3CCCC3=O)c2)cc1	2	-4	-5	2	-3	.	.
CN(C)CCCN1c2ccccc2CCc2ccc(Cl)cc21	0	-11	-23	-33	-5	.	.
C=CCC12C=C(OC)C(=O)C(C1=O)C(c1ccc(OC)cc1)C2C (stereo not given)	.	.	-7	0	.	.	.
COc1ccc(N2C(=O)CSC2c2cccc(OC)c2OC)cc1 (stereo not given)	-1	-8	-8	-10	19*	-1	-2
Nn1c(SCC(=O)Nc2ccc(Br)cn2)nnc1-c1n[nH]c2c1CCC2	.	.	-10	3	.	.	.
CCCn1nc(C(=O)Nc2ccc3nc(N4CCOCC4)sc3c2)ccc1=O	3	-3	4	1	21*	0	0
O=C(Nc1ccc(S(=O)(=O)Nc2ccnn2-c2ccccc2)cc1)C(F)(F)F	0	-3	5	4	0	.	.
O=C(OC1CCCCC1=O)c1cc(S(=O)(=O)N2CCOCC2)ccc1F (stereo not given)	0	-4	8	-1	15*	1.1*	6
CC1CCN(C(=O)c2ccc3c(c2NCCO)C(=O)c2ccccc2C3=O)CC1	2	2	-2	1	-6	.	.
CC(=O)Nc1ccc(SC[C@H](CC(C)C)N2CCN(CCc3ccccc3)CCC2=O)cc1	1	-2	-1	-1	19*	0	17*
COc1cc(NC(=O)c2ccccc2)c(C)cc1NC(=O)CSc1nnc(COc2ccccc2)n1Cc1ccco1	.	.	-3	-3	.	.	.
O=C(NC1=NC2(C=C3CCCCC3n3c(=O)n(-c4ccccc4)c(=O)n32)CN1CC1CC1)c1ccccc1 (stereo not given)	.	.	4	0	.	.	.
Cc1ccc(-c2c(NC(=O)C3CC3)nc3ncccn23)cc1	.	.	0	1	.	.	.
SMILES	MsrA inhibitor	MsrA act	NPR2 activator	GC-A act	HTR2A ag	MOR ag counter	HTR2A ag conf	others
COc1ccc(C(=O)NCCn2cc(SCC(=O)N3CCOCC3)c3ccccc32)cc1	1	-1	0	3	3	.	.
Cc1ccc[n+](/C(=C\C(=C=[N-])C#N)C(=O)c2ccc(Cl)cc2)c1	4.8*	-6	-3	1	17*	-1	-2	MsrA conf=5.0*
CC(C)N=c1scc(-c2ccco2)n1/N=C/c1ccc(O)c(O)c1	4	-11	0	-3	18*	1.1*	10
Cc1ccc(NC(=O)CN2CCN(c3ccccn3)CC2)cc1S(=O)(=O)N(C)C	2	-15	-2	-5	51*	-1	118*
COc1ccc(Cn2ccc3ccc(-c4ccc5ccn(C(=O)C6CC6)c5c4)cc32)cc1	.	.	-5	-2	.	.	.
COc1cc2c(cc1OC)[C@@H]1Cc3cc4c(cc3[C@H](C2)N1C)OCO4	-1	-3	-9	-12	18*	0	-4
Cc1ccc(C)c(N2CCN(C(=O)Cn3c(=O)oc4cc(S(=O)(=O)N5CCCC5)ccc43)CC2)c1	.	0	10	13	29*	0	-2
CC(C)NC(=O)C1(C)CN(S(C)(=O)=O)CC(=O)N1C1CCN(Cc2ccccc2)CC1 (stereo not given)	0	.	3	4	27*	0	-2
COc1ccc(CCNC(=O)C2CCN(S(=O)(=O)c3ccc(OC)c(OC)c3)CC2)cc1OC	-1	-2	0	4	3	.	.
COc1cccc(OCC(O)CN2CCN(c3ccccn3)CC2)c1 (stereo not given)	0	-7	1	0	33*	-1	84*
Cc1nn(Cc2ccccc2)c(Cl)c1/C=N/NC(=O)c1cccnc1	0	-10	-4	0	-2	.	.
COc1ccccc1CC(=O)NNC(=O)c1cccs1	0	-1	3	3	15*	-1	-1
